Results from PubChem BioAssay (NCI).
About 83,000 compounds went through this panel and 20% of them were active in at least one assay; those are over-represented in the sample as a whole.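 Values shown are percent growth following 48 h exposure of cells in 96-well plates to a single concentration of compound; below 10 was considered active.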 The source made the active and inactive calls.

System: ACHN renal
Assay: NCI-60 one-dose screen, 48 h (100 = growth as untreated, 0 = no growth, -100 = all killed)
Conditions: 10 µM unless noted
Procedure: Growth inhibition of the ACHN human tumor cell line is measured as a screen for anti-cancer activity. Cells are grown in 96 well plates and exposed to the test compound for 48 hours. Compounds are tested at a single concentration, which is 10^-5 M for most compounds. The reported endpoint is percent growth (GI% or GIPRCNT), where numbers from 0 - 100% represent growth inhibition, and numbers from -100% - 0 represent cell death. For example, a value of 40 represents 60% growth inhibition. A value of 0 means no net growth occurred over the course of the experiment. A value of -40 indicates 40% of cells at the beginning of the experiment died by the end of the experiment. A value of -100 means all cells are dead at the end of the experiment.
NCI-60 Human Tumor Cell Lines Screen was performed using the standard one-dose NCI protocol, which is described in more detail at https://dtp.cancer.gov/discovery_development/nci-60/default.htm.
Compounds with GIPRCNT values below 10 were considered active. Activity score was based on GIPRCNT using the following formula: […]
Score is 0 for GIPRCNT values of 100 or above, 50 for GIPRCNT values of 0, and 100 for GIPRCNT values of -100.

Row | Structure (SMILES) | growth
1 | NC(=O)C(Br)c1ccccc1 (stereo not given) | 87.2% (inactive)
2 | CO[C@H]1CC[C@@]2(C)C(=CC[C@@H]3[C@@H]2CC[C@]2(C)C(=O)C(=O)C[C@@H]32)C1 | 102% (inactive)
3 | O=[N+]([O-])c1cnc[nH]1 | 118% (inactive)
4 | COC(=O)[C@@H](C)C[C@H](Cc1ccc(F)cc1)NC(=O)c1csc([C@@H](C[C@H](C(C)C)N(C)C(=O)[C@@H](NC(=O)[C@H]2CCCCN2C)C(C)C)OC(C)=O)n1 | 22.1% (inactive)
5 | C[C@@]12CC=C3c4nc(Nc5cccc(O)c5)sc4CC[C@]3(C)[C@H]1CC[C@]1(C)C(=O)CC[C@@H]21 | 5.12% (active)
6 | Cn1cc(-c2csc(-c3cn(CCCCN4CCCCC4)c4ccccc34)n2)c2cccnc21 | -96.4% (active)
7 | CC[C@H](C)[C@H](NC(=O)c1nccn1C)C(=O)N(C)[C@H](C[C@@H](OC(C)=O)c1nc(C(=O)N[C@@H](Cc2ccccc2)C[C@H](C)C(=O)OC)cs1)C(C)C | 42.3% (inactive)
8 | COC(=O)[C@@H](C)C[C@H](Cc1ccc2ccccc2c1)NC(=O)c1csc([C@@H](C[C@H](C(C)C)N(C)C(=O)[C@@H](NC(=O)[C@H]2CCCCN2C)C(C)C)OC(C)=O)n1 | 4.23% (active)
9 | CCC[CH2][Sn]([CH2]CCC)([CH2]CCC)[O]c1ccc(Cl)cc1Cl | -69.5% (active)
10 | COc1cc(C=C2c3ccccc3C(=O)c3ccccc32)ccc1OCCCCOc1cc2c(cc1OC)C(=O)N1CCCC1C=N2 (stereo not given) | -62.8% (active)
11 | Cc1ccc(C(=O)NCCCOc2ccc(N3C(N)=NC(N)=NC3(C)C)cc2Cl)cc1S(=O)(=O)F | 110% (inactive)
12 | C=CC[PH+](c1ccccc1)c1ccccc1.C=CC[PH+](c1ccccc1)c1ccccc1.[Cl][Pt][Cl] | 35.9% (inactive)
13 | COC(=O)[C@@H](C)C[C@H](Cc1ccccc1)NC(=O)c1csc([C@@H](C[C@H](C(C)C)N(C)C(=O)[C@@H](NC(=O)[C@H]2CCCCN2C)C(C)C)OC(C)=O)n1 | 12.6% (inactive)
14 | O=C(Nc1ccc(Br)cc1)c1cc(Br)cc(Br)c1O | -19.5% (active)
15 | CNCc1cccnc1 | 106% (inactive)
16 | COc1ccc(S(=O)(=O)Nc2c(/C=C\c3cc(OC)c(OC)c(OC)c3)ccc(OC)c2O)cc1OC | 29.6% (inactive)
17 | Cc1c2cc(Cl)c3ccccc3c2c[n+]2ccccc12 | 92.2% (inactive)
18 | N#CC1C(C#N)C2CCC1C1C2N1c1ccccc1 (stereo not given) | 97.4% (inactive)
19 | COC(=O)[C@@H](C)C[C@H](Cc1ccccc1)NC(=O)c1csc([C@@H](C[C@H](C(C)C)N(C)C(=O)[C@@H](NC(=O)CN(C)C)C2CC2)OC(C)=O)n1 | 25.3% (inactive)
20 | CC(=O)O[C@H]1CC[C@H]2[C@@H]3CC=C4c5nc(-c6ccccc6)sc5CC[C@]4(C)[C@H]3CC[C@]12C | 91.8% (inactive)

Row | Structure (SMILES) | growth
21 | CCCOC(=O)N[C@H]1CCc2c(Br)c(OC)c(OC)c(OC)c2-c2ccc(SC)c(=O)cc21 | 27.6% (inactive)
22 | Cc1ccc(Nc2nc3c(s2)C2=CC[C@@H]4[C@H](CC[C@]5(C)C(=O)CC[C@@H]45)[C@@]2(C)CC3)cc1 | 20.1% (inactive)
23 | Fc1c[c-]c(-c2ccccn2)c(F)c1.[CH3-].[Pt+2].c1ccc([PH+](c2ccccc2)c2ccccn2)cc1 | -80.4% (active)
24 | Cn1cccc1C1CC(=O)N(CCC[Se]C#N)C1=O (stereo not given) | -4.46% (active)
25 | O=C1NC(=O)C(=Cc2cccn2CCCCCn2c3ccccc3c(=O)c3ccccc32)C(=O)N1 | 105% (inactive)
26 | O=[N+]([O-])c1ccc([Se]C2CCCCC2Cl)c([N+](=O)[O-])c1 (stereo not given) | 88.2% (inactive)
27 | CCCCCCCCCCCCCCCCCC1OC[C@@H](COC(=O)O[C@@H](C(=O)O[C@H]2C[C@@]3(O)[C@@H](OC(=O)c4ccccc4)[C@@H]4[C@]5(OC(C)=O)CO[C@@H]5C[C@H](O)[C@@]4(C)C(=O)[C@H](OC(C)=O)C(=C2C)C3(C)C)[C@@H](NC(=O)c2ccccc2)c2ccccc2)O1 (stereo not given in full) | 92.4% (inactive)
28 | CCOC(=O)N[C@H]1CCc2c(Br)c(OC)c(OC)c(OC)c2-c2ccc(SC)c(=O)cc21 | 24.4% (inactive)
29 | CCOC(=O)[C@@H](C)C[C@H](Cc1ccccc1)NC(=O)c1csc([C@@H](C[C@H](C(C)C)N(C)C(=O)CNC(=O)[C@H]2CCCCN2C)OC(C)=O)n1 | 43.7% (inactive)
30 | COc1cc(NCCCN=C(N)N)c2ncccc2c1 | 100% (inactive)
31 | CN(C)C(=O)Oc1ccccc1-c1ccccc1 | 104% (inactive)
32 | C/C(=C\c1ccn(-c2ccc(N)c(F)c2)n1)[C@@H]1C[C@@H]2O[C@]2(C)CCC[C@H](C)[C@H](O)[C@@H](C)C(=O)C(C)(C)[C@@H](O)CC(=O)O1 | 44.6% (inactive)
33 | ClCCN(CCCl)c1ccc(/C=N/Nc2ncnc3nc[nH]c23)cc1 | 74.8% (inactive)
34 | O=C(CCCC1CCCCC1)OCC(Cl)(Cl)Cl | 110% (inactive)
35 | C/C(=C\c1ccn(-c2ccc(N)cc2C(F)(F)F)n1)[C@@H]1C[C@@H]2O[C@]2(C)CCC[C@H](C)[C@H](O)[C@@H](C)C(=O)C(C)(C)[C@@H](O)CC(=O)O1 | 50% (inactive)
36 | COc1ccc(/C=C\c2cc(OC)c(OC)c(OC)c2)cc1OCC(=O)Nc1nc2ccc(C(F)(F)F)cc2s1 | 38.2% (inactive)
37 | COc1ccc(C2=N[C@@H](Cc3ccccc3)C(=O)Nc3ccsc32)cc1 | 55.7% (inactive)
38 | CC[C@H](C)[C@H](NC(=O)c1cccn1C)C(=O)N(C)[C@H](C[C@@H](OC(C)=O)c1nc(C(=O)N[C@@H](Cc2ccccc2)C[C@H](C)C(=O)OC)cs1)C(C)C | 30% (inactive)
39 | Cc1cc(C)cc(Nc2nc3c(s2)CC[C@@]2(C)C3=CC[C@@H]3[C@@H]2CC[C@]2(C)C(=O)CC[C@@H]32)c1 | 63.4% (inactive)
40 | CSc1nc(Cl)cc(N2CC2)n1 | 109% (inactive)
